Screens: PubChem, several laboratories
In the library only some 1.2% were active in any assay of this set; here they are far more common.
PKA-R1A activ = activates the PKA-R1A holoenzyme complex; P00514+P68181; 340,000 tested, 0.083% active; activation, % at 11.4 µM; PKA-R1A dissociation, Cy5-IP20 fluorescence polarization; scaled: DMSO 0%, 113 µM cGMP 100%;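 active means percent activation above the mean of all tested compounds plus 3 SD, cut at about 19% in these data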;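 further: higher means more PKAc released from R1A so a rise in polarization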
NR1D1 modulator = modulates human Rev-erb alpha binding to DNA. P20393. Rev-erbα–FITC-DNA binding, fluorescence polarization, 90 min. activity, % at 10 µM. 370,000 tested, 0.79% active. AID 1259318;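 active means activity above about 14%, limit read from the data; passing the limit was not always enough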
Target sequence (P20393 whole entry, looked up): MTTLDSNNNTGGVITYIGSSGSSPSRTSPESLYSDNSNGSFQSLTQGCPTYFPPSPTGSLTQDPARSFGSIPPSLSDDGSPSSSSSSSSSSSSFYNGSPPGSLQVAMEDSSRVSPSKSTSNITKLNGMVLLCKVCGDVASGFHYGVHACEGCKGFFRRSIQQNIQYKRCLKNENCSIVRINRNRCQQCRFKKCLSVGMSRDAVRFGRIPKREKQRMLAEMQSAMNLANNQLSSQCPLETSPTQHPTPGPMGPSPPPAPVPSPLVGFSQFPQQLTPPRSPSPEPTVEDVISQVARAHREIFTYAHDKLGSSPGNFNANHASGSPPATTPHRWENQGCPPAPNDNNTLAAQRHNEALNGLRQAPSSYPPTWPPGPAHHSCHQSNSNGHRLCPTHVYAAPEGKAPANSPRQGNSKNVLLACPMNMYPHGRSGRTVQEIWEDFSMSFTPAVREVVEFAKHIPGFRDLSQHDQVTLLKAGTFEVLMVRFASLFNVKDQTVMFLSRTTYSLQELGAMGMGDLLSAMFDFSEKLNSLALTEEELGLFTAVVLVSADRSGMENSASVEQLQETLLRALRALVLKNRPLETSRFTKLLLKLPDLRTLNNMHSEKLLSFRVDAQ
PKA-R2B act = PKA-R2B complex activation. activation, % at 11.4 µM. PKA-R2B holoenzyme dissociation, Cy5-IP20 fluorescence polarization; R2B truncated from residue 108, S112A mutant; 0% DMSO only, 100% 113 µM cGMP. 340,000 tested, 0.079% active. P22694+P31323;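 active means activation above a cutoff set at the mean over all compounds plus 3 SD, cut at about 18% in these data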;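 further: higher means more holoenzyme dissociation and a rise in polarization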
PG9 binder = PG9 antibody binding by small molecule; TR-FRET gp120-PG9 antibody binding; inhibition, % at 6.7 µM; 360,000 tested, 0.43% active; in the data active means inhibition above about 8.5%
NR1D1 mod conf = confirmation of modulators of human Rev-erb alpha DNA binding; activation, % at 25 µM; Rev-erb alpha FITC-DNA binding, fluorescence polarization, 90 min; shares compounds with NR1D1 modulator; 3,000 tested, 61% active;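 active means activation at or above a set limit, or at least 3 SD above the negative control mean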
RORg DNA counter = RORgamma DNA-binding activity, dose-response counter-screen. AID 1259320. IC50, µM. purified RORgamma protein-FITC-DNA binding, fluorescence polarization. 910 tested, 8% active. shares compounds with NR1D1 modulator;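 active means Compounds whose fitted half-maximal concentration for disrupting protein-DNA binding is below 10 micromolar; the record names Rev-erb in its text, so the target is in doubt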
Numbers stand for hits; – = inactive; · = no result given.

SMILES	PKA-R1A activ	NR1D1 modulator	PKA-R2B act	PG9 binder	NR1D1 mod conf	others
COc1ccc(/C=C(\C#N)c2nc3ccccc3[nH]2)cc1O	–	–	–	–	·
COc1cccc(-c2nnc3sc(-c4ccco4)nn23)c1	–	–	–	–	·
COc1ccc(CN2C/C(=C/c3ccccc3)N3C(=O)C[C@@H](c4ccc5ccccc5c4)N=C23)c(OC)c1	·	–	·	·	·
O=C(Nc1ccc(C(O)(C(F)(F)F)C(F)(F)F)cc1)c1c(F)cccc1F	·	–	·	·	·
O=C(CSc1nnc(-c2ccccc2)n1-c1ccccc1)Nc1ccccc1-c1ccccc1	·	–	·	·	·
CC(=O)c1ccc([C@H](O)[C@H](C)C(=O)N(C)c2ccccc2)cc1	·	–	·	·	·
COC(=O)C1CCCN(C(=O)C2CCN(S(=O)(=O)c3ccc([N+](=O)[O-])cc3)CC2)C1 (stereo not given)	·	–	·	·	·
Cc1cc(C)c(C#N)c(SCC(=O)Nc2ccc(S(=O)(=O)Nc3ncccn3)cc2)n1	–	–	–	–	·
Cc1ccc(Cc2c(-c3ccc(Br)cc3)nc3ccc(Br)cn23)cc1	–	24	–	–	22
COc1ccc(Cl)cc1S(=O)(=O)N1CCN=C1C	–	–	–	–	·
CCCOc1cc(N(CC)CC)ccc1/C=C(/C#N)c1nc2ccc(C)cc2[nH]1	–	32	–	–	41
Cc1c(C(=O)OCC(=O)Nc2ccc(S(N)(=O)=O)cc2)oc2c1ccc1ccccc12	–	16	–	–	–
Cc1ccc2oc(=O)c3cnn(CC(=O)N4CCN(c5ccccc5)CC4)c3c2c1	–	–	–	–	·
O=C(CCc1c[nH]c2ccccc12)NCCc1ccc2c(c1)OCCO2	–	28	–	–	32	RORg DNA counter=–
COc1ccc(OC)c(S(=O)(=O)N2CCCC(c3noc(-c4ccc(C)cc4)n3)C2)c1 (stereo not given)	·	–	·	·	·
Cc1nc(C)c(-c2ccc(SCC(=O)Nc3cccc(Cl)c3)nn2)s1	–	24	–	–	–
Cc1cc(N(CCO)CCO)nc(-n2nc(C)cc2C)n1	–	–	–	–	·
CC(C)CCn1c(SCC(=O)NC2CCS(=O)(=O)C2)nc2cc(Cl)ccc2c1=O (stereo not given)	–	21	–	–	21
CCn1c(=O)c(CCC(=O)NCC2CCCO2)c(C)c2c(C)nn(-c3ccc(C)cc3)c21 (stereo not given)	–	20	–	–	–
Cn1c(SCC(=O)Nc2cccc(Br)c2)nnc1-c1cc2ccccc2o1	–	42	–	–	60
COc1cccc(C(=O)c2cc3cc(Cl)ccc3[nH]2)c1	–	20	–	–	–
NCCCC(N)C(=O)O (stereo not given)	·	–	·	·	·
Cc1cc(NC(=O)CSc2nc3ccccc3c(=O)n2Cc2ccccc2)no1	–	–	–	–	·
CCCn1c(-c2cccs2)nc2c1c(=O)[nH]c(=O)n2Cc1ccccc1	–	23	–	–	–
COc1ccc2c(Cl)c(-c3nnc(SCC(=O)c4ccccc4)n3C)sc2c1	–	95	–	–	117	RORg DNA counter=–
SMILES	PKA-R1A activ	NR1D1 modulator	PKA-R2B act	PG9 binder	NR1D1 mod conf	others
C[C@@H](O)CC#Cc1ccc2oc(=O)c(-n3cc(-c4ccsc4)nn3)cc2c1	–	–	–	–	·
COc1ccccc1NC(=O)COC(=O)c1c(NC(C)=O)sc(C)c1C	–	19	–	–	–
Cc1ccccc1NC(=O)C[C@H]1CC[C@H]2[C@@H](COc3ccc(NC(=O)Nc4ccccc4)cc3C(=O)N2C)O1	·	–	·	·	·
Cc1ccc(C(=O)n2ccc3ccc(-c4ccc5ccn(Cc6ccccc6)c5c4)cc32)cc1	·	39	·	·	27
Cc1nc(SCC(=O)NC2CCCC2)c2oc3ccccc3c2n1	–	35	–	–	652	RORg DNA counter=–
Cc1c(Cl)ccc2c(C(N)=O)cc(-c3ccccn3)nc12	–	41	–	–	35	RORg DNA counter=–
Cc1ccc(S(=O)(=O)c2nnn3c2nc(N2CCN(c4ccccn4)CC2)c2ccccc23)cc1C	–	72	–	–	62	RORg DNA counter=–
CSc1cc(-c2ccc(Cl)cc2)[nH]c(=O)c1C#N	–	82	–	–	–
Cc1cc2cc3c(cc2nc1SCC(=O)O)OCCO3	–	–	–	–	·
C[C@H]1CCCN1c1ccc2c(c1)O[C@@H]1CCN(C1)S2(=O)=O	·	–	·	·	·
N/C(=N\C(=O)OCc1ccccc1)N(CC#CC1=CCCCC1)CC1CC1	·	–	·	·	·
CCOc1ccc(NC(=O)c2sc(NC(C)=O)c(C(=O)OC)c2C)cc1	–	31	–	–	–
COc1ccc(N2CCN(c3ccc(NC(=O)C4CCCCC4)cc3C#N)CC2)cc1	–	30	–	–	–
Nc1ncc2c(n1)-c1cc(Cl)ccc1SC2	–	34.3	–	–	–
COc1nc2ccc(C)cc2cc1-c1noc(-c2cccnc2)n1	–	35	–	–	–
C=CCn1c(SCC(=O)Nc2cc(C)on2)nc2sc(C)c(C)c2c1=O	–	54	–	–	53	RORg DNA counter=–
CCOc1nc(-c2ccccc2)c2cc(Br)ccc2n1	–	27	–	–	–
COc1ccc(C(C(=O)N(C)C2CCCC2)N(Cc2ccc(F)cc2)C(=O)c2csc(-c3ccccc3)n2)cc1OC (stereo not given)	·	–	·	·	·
Cc1cc(N2CCN(C(=O)OC(C)(C)C)C[C@H]2C)ccc1Br	·	15	·	–	–
O=C(Nc1ccc(Oc2ccccc2)cc1)c1csc(COCCO)n1	·	15	·	–	–
CCOC(=O)CNC(=O)c1cc(-c2ccccn2)nc2c(C)c(Cl)ccc12	–	19	–	–	22
CCN(CC)c1ccc2cc(C(N)=O)c(=N)oc2c1	·	55	·	–	24
O=C(Cc1ccc(Cl)cc1)c1c[nH]c(C(=O)NCc2cccnc2)c1	–	19	–	–	35	RORg DNA counter=–
CCc1cc2cc3c(cc2nc1SCC(=O)OC(C)C)OCO3	–	–	–	–	·
CCSC1=N/C(=C\C=C2/Oc3ccccc3N2CC)C(=O)S1	–	50	–	–	46	RORg DNA counter=–
CCOC(=O)c1sc(=NC(=O)c2ccc(F)cc2)n(C)c1C	–	–	–	–	·
COC(=O)c1ccc(NC(=O)c2ccc3c(c2)C(=O)N(C)C3=O)cc1	–	52	–	–	34	RORg DNA counter=–
COc1ccc2c(C)cc(SCC(=O)NC3CCCCC3)nc2c1	–	121	–	–	53	RORg DNA counter=–
CCCCc1cc2c(c(NC(=O)CC)n1)c(=O)oc1ccccc12	–	–	–	–	·
O=C(O)c1nc2nc(Cl)c(Cl)nc2[nH]1	–	–	–	–	·
